Compound activity as filed in PubChem BioAssay.
Sm TGR inh: inhibitors of Schistosoma mansoni thioredoxin glutathione reductase | Q962Y6 | purified TGR, DTNB reduction, TNB absorbance 405 nm | Potency, µM (highest dose often 114 µM), most hits filed as inhibitors | actives 3% (n = 360,000); further: nearly all actives have a fitted effect of over 60% in size
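TGR 20 nM + NADPH 100 uM (dispensed conc.), cpd preinc 15 min RT; start with NADPH (500 uM addition) then DTNB (15 mM addition). Kinetic TNB absorbance, 405 nm filter. Four-parameter Hill fit across titration.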
Pf growth 96h: inhibits malaria parasite growth, 96 h | P. falciparum luciferase reporter growth, 96 h | Potency, µM (top dose mostly 28.7 µM), actives largely listed as inhibitors | actives 6.9% (n = 320,000) | AID 504834
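Compounds incubated with erythrocytes infected by luciferase-expressing P. falciparum (2% hematocrit, 0.05% parasitemia final) for 96 hours, 37 C in 5% CO2. Growth inhibition scored as decreased luciferase luminescence.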
SARS PLpro yeast: SARS-CoV PLP inhibition in yeast; actives 0.19% (n = 330,000); Potency, µM (doses to about 32.9 µM), hits mostly activators; S. cerevisiae expressing SARS-CoV PLpro, growth rescue; calls by dose curve; further: nearly all actives have a fitted effect of over 55% in size
Pf growth 48h: inhibits P. falciparum growth in the first generation, 48 h; P. falciparum luciferase growth in erythrocytes, 48 h; Potency, µM (doses to about 28.7 µM), usual class: inhibitors; actives 5.9% (n = 310,000); AID 504832
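Firefly luciferase activity from engineered P. falciparum reports growth; inhibitors lower the luminescent signal. Cultures contained 2% hematocrit erythrocytes at 0.1% final parasitemia.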
Numbers stand for hits. Rows were chosen to be rich in hits. Some 12% of all compounds tested hit in one or more screens of this group. Unless noted, the call rests on the fitted dose curve; in most records, active means well fitted curve in the direction sought with a large enough effect; inconclusive means small, poorly fitted or top-dose-only effect, or another doubt; inactive means no such curve, though single readings can be large; an effect the other way counts as inactive or inconclusive.

How did CC1CCN(S(=O)(=O)c2ccc(N3CCCCS3(=O)=O)cc2)CC1 do in these assays?
Sm TGR inh: inactive

What do the screens show for `Cc1cccc(-n2ccc(=O)c(C(=O)Nc3ccc(S(=O)(=O)N4CCOCC4)cc3)n2)c1`?
Sm TGR inh: inactive; Pf growth 96h: 12µM; SARS PLpro yeast: inactive; Pf growth 48h: inactive

What do the screens show for `COc1cc(Nc2nn(-c3ccc(OC(F)(F)F)cc3)nc2C(C)=O)cc(OC)c1`?
Sm TGR inh: inactive

Results for CC(C)(C)C(=O)NNC(=O)COc1ccc2ccccc2c1Br ?
Sm TGR inh: inactive; Pf growth 96h: 2.33µM; SARS PLpro yeast: inactive; Pf growth 48h: inactive

How did CCCCn1c2c(c(=O)n(C)c1=O)C(c1ccc(OC)cc1)N1CCCCCC1=N2 (stereo not drawn) do in these assays?
Sm TGR inh: inactive; Pf growth 96h: 7.4µM; SARS PLpro yeast: inactive; Pf growth 48h: inconclusive

How did Cc1cccc(N2N=C(C(=O)Nc3nc(C)cs3)CCC2=O)c1 do in these assays?
Sm TGR inh: inactive; Pf growth 96h: inactive; SARS PLpro yeast: inactive; Pf growth 48h: inactive

Results for CCOC(=O)c1ccc(N2CCN(c3ccccc3OC)CC2)c(NC(=O)Nc2ccc(CC)cc2)c1 ?
Sm TGR inh: inactive

What do the screens show for `O=C(c1ccc2c(c1)OCCO2)N(Cc1cccnc1)c1nc2c(Cl)cccc2s1`?
Sm TGR inh: inactive

How did Cc1sc2ncn(CC(=O)Nc3ccc(C(F)(F)F)cc3)c(=O)c2c1S(=O)(=O)N1CCN(C)CC1 do in these assays?
Sm TGR inh: inactive

What do the screens show for `Nc1c(N(CCC2=CCCCC2)C(=O)c2ccc([N+](=O)[O-])o2)c(=O)[nH]c(=O)n1Cc1ccccc1`?
Sm TGR inh: inconclusive; Pf growth 96h: inconclusive; SARS PLpro yeast: inactive; Pf growth 48h: 10µM

How did CCOc1ccc(C(=O)Nc2nnc(SCc3cc(=O)c4cc(C)ccc4[nH]3)s2)cc1 do in these assays?
Sm TGR inh: inactive

What do the screens show for `Cc1ccc2c(c1)C1CN(C)CCC1N2C(=O)Nc1ccc(Cl)cc1` (stereo not drawn)?
Sm TGR inh: inactive; Pf growth 96h: 10µM; SARS PLpro yeast: inactive; Pf growth 48h: 10µM

Results for CSc1ncc(Cl)c(C(=O)Nc2ccccc2Cl)n1 ?
Sm TGR inh: inactive; Pf growth 96h: inactive; SARS PLpro yeast: inactive; Pf growth 48h: inactive

How did CCc1nnc(NC(=O)c2cc(-c3ccccn3)nc3ccc(Br)cc23)s1 do in these assays?
Sm TGR inh: inactive; Pf growth 96h: inconclusive; SARS PLpro yeast: inactive; Pf growth 48h: inactive

How did CC/C(=N\Nc1ccccc1)c1c(O)[nH]c(=O)[nH]c1=O do in these assays?
Sm TGR inh: inactive; Pf growth 96h: inactive; SARS PLpro yeast: inactive; Pf growth 48h: inactive

How did c1ccc(-n2nnnc2Sc2ncnc3sc4c(c23)CCCC4)cc1 do in these assays?
Sm TGR inh: inactive; Pf growth 96h: 1.65µM; SARS PLpro yeast: inactive; Pf growth 48h: inconclusive

What do the screens show for `CCN1C(=S)N[C@@H](c2cccs2)C(C(=O)OC)=C1C`?
Sm TGR inh: inactive; Pf growth 96h: inactive; SARS PLpro yeast: inactive; Pf growth 48h: inconclusive

How did COc1cc(CN(C2CCCCC2C)S(=O)(=O)c2ccc(S(=O)(=O)NC3CC3)cc2)cc(OC)c1OC (stereo not drawn) do in these assays?
Sm TGR inh: inactive; Pf growth 96h: inactive; SARS PLpro yeast: inactive; Pf growth 48h: 8.28µM

How did COc1ccccc1OCCC(=O)NNC(=O)c1ccccc1F do in these assays?
Sm TGR inh: inactive; Pf growth 96h: inactive; SARS PLpro yeast: inactive; Pf growth 48h: inactive

How did Cc1cccc(N2N=C(C(=O)Nc3ccc(Cl)c(S(=O)(=O)N4CCOCC4)c3)CCC2=O)c1 do in these assays?
Sm TGR inh: inactive; Pf growth 96h: inconclusive; SARS PLpro yeast: inactive; Pf growth 48h: 12µM

What do the screens show for `CCOc1nc(NC(=O)NS(=O)(=O)Oc2cccc(F)c2)nc(-c2ccccc2)n1`?
Sm TGR inh: inactive

How did COc1ccc(CNc2nc(SCC(=O)NCc3ccco3)nc3ccccc23)cc1 do in these assays?
Sm TGR inh: inactive; Pf growth 96h: inactive; SARS PLpro yeast: inactive; Pf growth 48h: 9.3µM

Results for Cc1ccc(-c2ncccc2OC(=O)C23CC4CC(CC(C4)C2)C3)cc1 ?
Sm TGR inh: inactive; Pf growth 96h: 9.3µM; SARS PLpro yeast: inactive; Pf growth 48h: inconclusive

What do the screens show for `CN([C@@H](Cc1ccc(OS(=O)(=O)c2cccc3cnccc23)cc1)C(=O)N1CCN(c2ccccc2)CC1)S(=O)(=O)c1cccc2cnccc12`?
Sm TGR inh: inactive; Pf growth 96h: 1.04µM; SARS PLpro yeast: inactive; Pf growth 48h: 0.928µM

Results for O=C(CSc1ccc2nnc(CCNC(=O)c3ccccc3)n2n1)NCc1ccco1 ?
Sm TGR inh: inactive; Pf growth 96h: inactive; SARS PLpro yeast: inactive; Pf growth 48h: inactive

How did Cc1cc(SCC(=O)c2ccc(O)c(O)c2)nc2ccccc12 do in these assays?
Sm TGR inh: 2.82µM; Pf growth 96h: inactive; SARS PLpro yeast: inactive; Pf growth 48h: inactive

How did CC(=O)SC[C@@H](Cc1ccccc1)C(=O)NCC(=O)OCc1ccccc1 do in these assays?
Pf growth 96h: inactive; Pf growth 48h: inactive

How did O=C(Nc1ccccc1)N1CCCN(c2ccc(C(F)(F)F)cc2[N+](=O)[O-])CC1 do in these assays?
Sm TGR inh: inactive; Pf growth 96h: 10.4µM; SARS PLpro yeast: inactive; Pf growth 48h: 13.1µM

How did COc1ccc(Cl)cc1S(=O)(=O)N1CCC(C(=O)NC2CCCC2)CC1 do in these assays?
Sm TGR inh: inactive; Pf growth 96h: inactive; Pf growth 48h: inactive

Results for Cc1cccc(-n2c(SCC(=O)NCc3ccco3)nnc2-c2ccco2)c1 ?
Sm TGR inh: inconclusive; Pf growth 96h: 5.2µM; SARS PLpro yeast: inactive; Pf growth 48h: inconclusive

Results for C=C(C)CSc1nc2nc(C)cc(C)n2n1 ?
Sm TGR inh: inactive; Pf growth 96h: inactive; SARS PLpro yeast: inactive; Pf growth 48h: inactive

Results for O=C(Cn1cc2c(n1)CCCCC2)Nc1c(F)c(F)cc(F)c1F ?
Sm TGR inh: inactive; Pf growth 96h: 14.7µM; SARS PLpro yeast: inactive

What do the screens show for `O=C1NC2(CCCCC2)Cc2ccccc21`?
Sm TGR inh: inactive; Pf growth 96h: inactive; SARS PLpro yeast: inactive; Pf growth 48h: inactive
